# Measurements as given in publication PMC7862700, “An all-to-all approach to the identification of sequence-specific readers for epigenetic DNA modifications on cytosine”.
# What was measured:
# Assay in all cases: DAPPL (digital affinity profiling via proximity ligation, sequencing); 10 mM Tris-HCl pH 7.5, 50 mM NaCl, 1 mM DTT, 4% glycerol, room temperature, 30 min; GST-TFs on glutathione beads, 16-mer random dsDNA library, 0.1% formaldehyde crosslink after washing; high values mean tight binding
# FLI1 = target: T1, FLI1 (Homo sapiens, UniProt Q01543 1-452); conditions: protein: recombinant; tags: N-terminal GST; dsDNA, one strand shown
# T1 sequence: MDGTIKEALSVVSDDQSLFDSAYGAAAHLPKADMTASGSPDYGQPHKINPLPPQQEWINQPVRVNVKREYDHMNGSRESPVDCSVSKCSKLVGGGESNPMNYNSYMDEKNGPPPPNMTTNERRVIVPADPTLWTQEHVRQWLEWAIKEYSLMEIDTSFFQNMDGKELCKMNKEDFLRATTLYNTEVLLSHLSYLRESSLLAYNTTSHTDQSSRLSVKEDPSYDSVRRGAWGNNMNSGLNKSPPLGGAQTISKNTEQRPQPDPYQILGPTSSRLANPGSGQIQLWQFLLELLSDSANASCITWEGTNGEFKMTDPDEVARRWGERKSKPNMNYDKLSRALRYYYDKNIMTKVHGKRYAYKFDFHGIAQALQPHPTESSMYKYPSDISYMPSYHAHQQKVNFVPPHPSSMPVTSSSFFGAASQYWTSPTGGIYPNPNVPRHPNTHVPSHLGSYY
# Method in brief: (§1)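 Human transcription factors carrying a GST fusion were produced in yeast, bound to glutathione beads, tagged with DNA barcodes and pooled together with a tag-only sample. Each pool was held with 200 nmole of a random double-stranded 16-mer DNA library in Tris/NaCl/DTT/glycerol buffer for 30 min at room temperature, then washed, crosslinked in 0.1% formaldehyde, proximity-ligated with BsaI/T4 ligase (1 h, 37 °C), PCR-amplified and sequenced on an Illumina NextSeq500. Binding signal is the read frequency of each hexamer for a given factor divided by its frequency in the tag-only sample.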
# ELK1 = target: T2, ELK1 (Homo sapiens, UniProt P19419 1-428); conditions: protein: recombinant; tags: N-terminal GST; dsDNA, one strand shown
# T2 sequence: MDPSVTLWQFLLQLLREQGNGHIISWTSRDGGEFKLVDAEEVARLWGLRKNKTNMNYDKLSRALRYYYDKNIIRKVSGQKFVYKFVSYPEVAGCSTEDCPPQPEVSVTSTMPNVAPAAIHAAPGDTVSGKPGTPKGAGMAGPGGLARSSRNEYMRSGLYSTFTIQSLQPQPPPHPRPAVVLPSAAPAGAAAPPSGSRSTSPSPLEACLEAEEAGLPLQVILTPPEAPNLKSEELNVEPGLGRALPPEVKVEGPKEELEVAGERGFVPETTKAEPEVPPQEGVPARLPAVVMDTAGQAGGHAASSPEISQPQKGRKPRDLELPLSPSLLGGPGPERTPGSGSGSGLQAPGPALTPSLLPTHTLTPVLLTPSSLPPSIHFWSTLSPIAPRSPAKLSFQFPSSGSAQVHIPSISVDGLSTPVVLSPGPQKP
# Method in brief: as §1
# GABPA = target: T3, GABPA (Homo sapiens, UniProt Q06546 1-454); conditions: protein: recombinant; tags: N-terminal GST; dsDNA, one strand shown
# T3 sequence: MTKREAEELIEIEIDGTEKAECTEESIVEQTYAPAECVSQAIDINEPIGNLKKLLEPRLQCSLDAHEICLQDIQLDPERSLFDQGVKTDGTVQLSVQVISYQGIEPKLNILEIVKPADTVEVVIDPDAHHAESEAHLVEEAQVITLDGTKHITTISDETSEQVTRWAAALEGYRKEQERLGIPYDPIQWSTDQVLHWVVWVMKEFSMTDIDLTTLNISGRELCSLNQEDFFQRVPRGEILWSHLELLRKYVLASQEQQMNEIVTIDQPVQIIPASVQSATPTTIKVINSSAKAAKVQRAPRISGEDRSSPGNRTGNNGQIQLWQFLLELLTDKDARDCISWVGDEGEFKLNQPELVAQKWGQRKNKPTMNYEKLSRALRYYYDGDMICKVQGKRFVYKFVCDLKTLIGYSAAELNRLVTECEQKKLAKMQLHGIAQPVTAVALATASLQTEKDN
# Method in brief: as §1
# ERG = target: T4, ERG (Homo sapiens, UniProt P11308 1-479); conditions: protein: recombinant; tags: N-terminal GST; dsDNA, one strand shown
# T4 sequence: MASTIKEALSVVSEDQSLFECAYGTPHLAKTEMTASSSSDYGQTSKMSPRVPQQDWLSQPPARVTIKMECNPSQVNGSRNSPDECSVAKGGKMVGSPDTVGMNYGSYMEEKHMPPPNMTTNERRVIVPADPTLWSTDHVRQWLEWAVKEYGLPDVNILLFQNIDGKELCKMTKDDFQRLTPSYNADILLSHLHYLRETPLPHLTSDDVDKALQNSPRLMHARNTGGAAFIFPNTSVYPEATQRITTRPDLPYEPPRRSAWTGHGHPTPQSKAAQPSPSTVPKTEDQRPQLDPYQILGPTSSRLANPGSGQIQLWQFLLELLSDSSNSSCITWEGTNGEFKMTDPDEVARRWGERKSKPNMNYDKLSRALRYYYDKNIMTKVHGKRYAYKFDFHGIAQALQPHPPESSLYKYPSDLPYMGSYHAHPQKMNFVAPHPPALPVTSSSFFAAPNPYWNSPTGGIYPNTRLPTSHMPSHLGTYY
# Method in brief: as §1
# ELF1 = ELF1 (Homo sapiens, UniProt P32519 1-619); conditions: protein: recombinant; tags: N-terminal GST; dsDNA, one strand shown
# ELF1, sequence (P32519 whole entry): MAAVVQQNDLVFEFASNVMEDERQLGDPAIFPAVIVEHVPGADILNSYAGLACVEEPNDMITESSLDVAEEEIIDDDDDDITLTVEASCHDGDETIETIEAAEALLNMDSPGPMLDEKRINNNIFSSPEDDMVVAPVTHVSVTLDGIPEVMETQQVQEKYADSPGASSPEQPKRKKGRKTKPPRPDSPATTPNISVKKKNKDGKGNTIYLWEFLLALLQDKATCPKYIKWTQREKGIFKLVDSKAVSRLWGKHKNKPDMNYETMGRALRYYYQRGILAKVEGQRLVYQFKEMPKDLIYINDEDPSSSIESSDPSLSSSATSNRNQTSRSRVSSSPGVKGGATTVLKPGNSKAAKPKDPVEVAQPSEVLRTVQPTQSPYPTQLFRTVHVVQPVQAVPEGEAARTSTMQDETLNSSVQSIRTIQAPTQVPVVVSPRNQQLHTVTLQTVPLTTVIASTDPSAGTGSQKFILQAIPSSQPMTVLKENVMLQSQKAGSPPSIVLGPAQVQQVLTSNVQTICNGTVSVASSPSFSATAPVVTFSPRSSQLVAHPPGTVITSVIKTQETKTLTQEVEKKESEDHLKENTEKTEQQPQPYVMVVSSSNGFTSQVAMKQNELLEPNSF
# Method in brief: as §1
# EHF = target: T5, EHF (Homo sapiens, UniProt Q9NZC4 1-300); conditions: protein: recombinant; tags: N-terminal GST; dsDNA, one strand shown
# T5 sequence: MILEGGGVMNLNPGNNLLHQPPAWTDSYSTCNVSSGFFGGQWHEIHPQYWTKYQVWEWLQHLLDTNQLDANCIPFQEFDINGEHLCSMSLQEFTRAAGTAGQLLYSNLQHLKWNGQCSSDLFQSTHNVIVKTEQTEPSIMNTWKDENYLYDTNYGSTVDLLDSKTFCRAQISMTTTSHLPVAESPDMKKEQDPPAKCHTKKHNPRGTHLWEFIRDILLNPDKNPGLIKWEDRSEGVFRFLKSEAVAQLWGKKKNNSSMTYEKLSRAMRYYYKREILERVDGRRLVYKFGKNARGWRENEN
# Method in brief: as §1
# SPI1 = SPI1 (Homo sapiens, UniProt P17947 1-270); conditions: protein: recombinant; tags: N-terminal GST; dsDNA, one strand shown
# Method in brief: as §1
# SPIB = SPIB (Homo sapiens, UniProt Q01892 1-262); conditions: protein: recombinant; tags: N-terminal GST; dsDNA, one strand shown
# SPIB, sequence (Q01892 whole entry): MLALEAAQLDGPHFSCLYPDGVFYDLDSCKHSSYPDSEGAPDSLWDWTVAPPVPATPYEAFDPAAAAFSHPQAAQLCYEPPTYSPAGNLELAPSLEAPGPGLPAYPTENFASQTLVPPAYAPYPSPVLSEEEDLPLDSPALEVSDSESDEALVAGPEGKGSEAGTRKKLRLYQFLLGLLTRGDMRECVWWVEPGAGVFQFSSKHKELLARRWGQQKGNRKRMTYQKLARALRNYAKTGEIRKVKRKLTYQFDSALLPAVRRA
# Method in brief: as §1
# ELK3 = target: T6, ELK3 (Homo sapiens, UniProt P41970 1-407); conditions: protein: recombinant; tags: N-terminal GST; dsDNA, one strand shown
# T6 sequence: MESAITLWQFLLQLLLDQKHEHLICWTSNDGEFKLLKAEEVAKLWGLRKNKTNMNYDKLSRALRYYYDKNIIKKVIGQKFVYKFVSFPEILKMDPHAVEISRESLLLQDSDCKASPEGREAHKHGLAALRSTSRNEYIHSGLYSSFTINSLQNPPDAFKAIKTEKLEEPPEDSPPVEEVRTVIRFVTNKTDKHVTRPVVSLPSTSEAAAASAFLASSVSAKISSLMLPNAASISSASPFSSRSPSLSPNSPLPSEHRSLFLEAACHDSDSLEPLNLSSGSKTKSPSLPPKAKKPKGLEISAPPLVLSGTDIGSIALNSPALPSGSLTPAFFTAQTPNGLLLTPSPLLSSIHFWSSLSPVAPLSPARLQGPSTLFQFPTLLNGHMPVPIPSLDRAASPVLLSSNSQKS
# Method in brief: as §1
# FEV = target: T7, FEV (Homo sapiens, UniProt Q99581 1-238); conditions: protein: recombinant; tags: N-terminal GST; dsDNA, one strand shown
# T7 sequence: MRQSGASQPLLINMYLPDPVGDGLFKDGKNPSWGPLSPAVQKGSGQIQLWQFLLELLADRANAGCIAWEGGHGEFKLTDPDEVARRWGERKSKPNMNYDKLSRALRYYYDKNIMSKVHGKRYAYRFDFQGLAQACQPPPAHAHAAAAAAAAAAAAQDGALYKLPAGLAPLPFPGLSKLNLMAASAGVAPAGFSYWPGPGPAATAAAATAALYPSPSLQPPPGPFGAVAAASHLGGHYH
# Method in brief: as §1
# ETV5 = ETV5 (Homo sapiens, UniProt P41161 1-510); conditions: protein: recombinant; tags: N-terminal GST; dsDNA, one strand shown
# ETV5, sequence (P41161 whole entry): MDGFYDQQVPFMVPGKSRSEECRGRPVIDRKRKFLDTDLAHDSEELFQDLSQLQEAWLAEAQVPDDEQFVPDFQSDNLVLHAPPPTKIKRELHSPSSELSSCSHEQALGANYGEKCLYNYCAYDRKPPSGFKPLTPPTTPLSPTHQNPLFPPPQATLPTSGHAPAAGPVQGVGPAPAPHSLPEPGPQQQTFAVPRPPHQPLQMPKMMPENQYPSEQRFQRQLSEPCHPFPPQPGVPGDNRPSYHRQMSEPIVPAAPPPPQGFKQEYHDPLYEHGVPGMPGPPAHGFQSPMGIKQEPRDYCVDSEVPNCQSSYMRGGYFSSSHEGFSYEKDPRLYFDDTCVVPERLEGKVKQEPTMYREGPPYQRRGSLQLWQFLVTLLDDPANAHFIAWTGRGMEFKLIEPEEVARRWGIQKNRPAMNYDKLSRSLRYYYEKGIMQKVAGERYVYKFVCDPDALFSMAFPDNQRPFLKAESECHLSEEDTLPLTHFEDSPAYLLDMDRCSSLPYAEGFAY
# Method in brief: as §1
# HSF1 = HSF1 (Homo sapiens, UniProt Q00613 1-529); conditions: protein: recombinant; tags: N-terminal GST; chain copies: 3; dsDNA, one strand shown
# HSF1, sequence (Q00613 whole entry): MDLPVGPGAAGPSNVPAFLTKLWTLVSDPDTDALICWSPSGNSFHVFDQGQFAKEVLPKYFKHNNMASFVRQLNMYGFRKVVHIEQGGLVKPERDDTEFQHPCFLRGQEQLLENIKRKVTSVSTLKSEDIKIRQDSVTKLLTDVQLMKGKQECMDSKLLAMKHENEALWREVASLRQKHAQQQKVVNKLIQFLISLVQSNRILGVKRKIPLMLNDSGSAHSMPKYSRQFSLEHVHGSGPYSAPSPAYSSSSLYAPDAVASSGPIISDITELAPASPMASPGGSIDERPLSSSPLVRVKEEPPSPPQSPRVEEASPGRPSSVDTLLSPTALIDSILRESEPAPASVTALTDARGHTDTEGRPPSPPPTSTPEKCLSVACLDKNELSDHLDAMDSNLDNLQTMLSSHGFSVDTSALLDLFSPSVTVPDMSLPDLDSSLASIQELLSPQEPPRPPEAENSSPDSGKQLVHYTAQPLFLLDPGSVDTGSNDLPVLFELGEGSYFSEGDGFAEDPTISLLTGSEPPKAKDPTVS
# Method in brief: as §1
# SPIC = target: T8, SPIC (Homo sapiens, UniProt Q8N5J4 1-248); conditions: protein: recombinant; tags: N-terminal GST; dsDNA, one strand shown
# T8 sequence: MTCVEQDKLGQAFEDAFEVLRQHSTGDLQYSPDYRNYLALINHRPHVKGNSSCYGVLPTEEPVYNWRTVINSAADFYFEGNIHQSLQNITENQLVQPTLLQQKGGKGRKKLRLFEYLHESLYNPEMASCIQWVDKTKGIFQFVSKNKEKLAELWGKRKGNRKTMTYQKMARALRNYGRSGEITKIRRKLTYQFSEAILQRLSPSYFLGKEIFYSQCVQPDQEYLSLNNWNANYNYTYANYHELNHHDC
# Method in brief: as §1
# ELF4 = ELF4 (Homo sapiens, UniProt Q99607 1-663); conditions: protein: recombinant; tags: N-terminal GST; dsDNA, one strand shown
# ELF4, sequence (Q99607 whole entry): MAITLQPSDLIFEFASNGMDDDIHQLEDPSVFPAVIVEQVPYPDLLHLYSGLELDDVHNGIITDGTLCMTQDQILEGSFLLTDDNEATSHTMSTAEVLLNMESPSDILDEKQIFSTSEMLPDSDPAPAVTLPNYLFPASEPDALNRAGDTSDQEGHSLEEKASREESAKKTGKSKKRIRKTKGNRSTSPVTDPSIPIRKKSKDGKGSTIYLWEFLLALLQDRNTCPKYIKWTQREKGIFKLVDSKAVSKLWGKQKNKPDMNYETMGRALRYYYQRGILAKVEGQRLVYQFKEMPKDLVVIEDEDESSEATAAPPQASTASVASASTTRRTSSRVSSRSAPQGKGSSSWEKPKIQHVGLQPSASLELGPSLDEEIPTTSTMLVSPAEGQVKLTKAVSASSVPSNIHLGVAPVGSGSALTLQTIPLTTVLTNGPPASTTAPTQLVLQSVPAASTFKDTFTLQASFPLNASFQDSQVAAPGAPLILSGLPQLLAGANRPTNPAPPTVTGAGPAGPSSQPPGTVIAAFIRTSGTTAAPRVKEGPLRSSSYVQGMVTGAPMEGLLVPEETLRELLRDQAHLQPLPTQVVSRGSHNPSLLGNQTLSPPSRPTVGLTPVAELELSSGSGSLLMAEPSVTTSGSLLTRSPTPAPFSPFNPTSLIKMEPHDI
# Method in brief: as §1
# ELK4 = target: T9, ELK4 (Homo sapiens, UniProt P28324-2 1-405); conditions: protein: recombinant; tags: N-terminal GST; dsDNA, one strand shown
# T9 sequence: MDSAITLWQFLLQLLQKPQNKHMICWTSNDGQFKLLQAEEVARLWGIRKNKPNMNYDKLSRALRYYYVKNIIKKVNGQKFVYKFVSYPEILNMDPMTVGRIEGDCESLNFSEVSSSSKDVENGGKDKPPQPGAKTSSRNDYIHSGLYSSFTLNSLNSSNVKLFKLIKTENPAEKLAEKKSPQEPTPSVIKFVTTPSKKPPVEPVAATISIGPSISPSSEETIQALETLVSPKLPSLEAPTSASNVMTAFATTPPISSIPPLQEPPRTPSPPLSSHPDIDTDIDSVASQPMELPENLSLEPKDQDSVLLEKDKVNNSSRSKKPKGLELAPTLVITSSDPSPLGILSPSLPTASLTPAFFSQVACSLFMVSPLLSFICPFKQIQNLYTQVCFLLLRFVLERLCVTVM
# Method in brief: as §1
# ETV2 = target: T10, ETV2 (Homo sapiens, UniProt O00321 1-342); conditions: protein: recombinant; tags: N-terminal GST; dsDNA, one strand shown
# T10 sequence: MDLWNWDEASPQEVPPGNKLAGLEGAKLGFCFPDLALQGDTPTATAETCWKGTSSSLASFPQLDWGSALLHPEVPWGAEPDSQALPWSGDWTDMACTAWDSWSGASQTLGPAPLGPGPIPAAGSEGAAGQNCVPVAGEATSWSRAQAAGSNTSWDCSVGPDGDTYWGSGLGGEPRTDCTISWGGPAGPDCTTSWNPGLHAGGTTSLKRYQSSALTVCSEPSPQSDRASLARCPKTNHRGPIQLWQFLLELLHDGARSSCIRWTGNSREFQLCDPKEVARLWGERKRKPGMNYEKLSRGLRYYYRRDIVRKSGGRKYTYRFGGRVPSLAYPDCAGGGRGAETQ
# Method in brief: as §1
# ELF3 = target: T11, ELF3 (Homo sapiens, UniProt P78545 1-371); conditions: protein: recombinant; tags: N-terminal GST; dsDNA, one strand shown
# T11 sequence: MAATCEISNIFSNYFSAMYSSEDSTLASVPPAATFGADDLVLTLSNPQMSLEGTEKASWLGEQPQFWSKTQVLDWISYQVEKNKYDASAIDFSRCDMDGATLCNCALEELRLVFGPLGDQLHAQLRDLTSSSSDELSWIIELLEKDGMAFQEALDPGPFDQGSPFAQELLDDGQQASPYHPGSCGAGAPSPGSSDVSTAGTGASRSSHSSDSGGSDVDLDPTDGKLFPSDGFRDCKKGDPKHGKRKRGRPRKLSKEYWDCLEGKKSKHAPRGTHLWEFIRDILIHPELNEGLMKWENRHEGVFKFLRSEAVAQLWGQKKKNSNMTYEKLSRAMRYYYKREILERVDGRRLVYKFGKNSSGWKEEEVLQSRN
# Method in brief: as §1
# CRX = CRX (Homo sapiens, UniProt O43186 1-299); conditions: protein: recombinant; tags: N-terminal GST; dsDNA, one strand shown
# CRX, sequence (O43186 whole entry): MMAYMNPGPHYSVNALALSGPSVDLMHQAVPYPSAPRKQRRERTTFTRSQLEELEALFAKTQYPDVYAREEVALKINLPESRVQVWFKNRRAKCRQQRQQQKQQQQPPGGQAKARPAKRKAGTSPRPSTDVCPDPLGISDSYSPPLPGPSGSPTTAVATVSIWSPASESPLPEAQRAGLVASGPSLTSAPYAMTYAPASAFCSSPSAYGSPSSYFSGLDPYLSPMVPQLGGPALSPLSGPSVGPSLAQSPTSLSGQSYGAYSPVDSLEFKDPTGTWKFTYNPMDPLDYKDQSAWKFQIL
# Method in brief: as §1
# ETV1 = ETV1 (Homo sapiens, UniProt P50549 1-477); conditions: protein: recombinant; tags: N-terminal GST; dsDNA, one strand shown
# ETV1, sequence (P50549 whole entry): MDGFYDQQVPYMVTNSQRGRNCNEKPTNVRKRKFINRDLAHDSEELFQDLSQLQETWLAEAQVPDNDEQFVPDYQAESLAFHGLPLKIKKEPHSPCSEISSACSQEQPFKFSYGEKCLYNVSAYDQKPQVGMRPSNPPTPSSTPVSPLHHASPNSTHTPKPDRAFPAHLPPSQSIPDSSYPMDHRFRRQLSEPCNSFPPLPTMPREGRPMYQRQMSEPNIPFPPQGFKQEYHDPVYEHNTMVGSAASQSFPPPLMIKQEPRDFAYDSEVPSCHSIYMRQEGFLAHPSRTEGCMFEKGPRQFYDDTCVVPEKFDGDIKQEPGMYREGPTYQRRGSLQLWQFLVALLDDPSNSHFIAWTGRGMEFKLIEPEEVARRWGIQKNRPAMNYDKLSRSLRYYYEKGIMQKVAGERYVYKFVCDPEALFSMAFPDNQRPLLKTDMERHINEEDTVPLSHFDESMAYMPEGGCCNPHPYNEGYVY
# Method in brief: as §1
sequence,measurement,setting,value
TAGTCC,binding signal,FLI1,"1.09 fold enrichment (6-mer frequency, TF over GST control)"
same,binding signal,ELK1,"1.05 fold enrichment (6-mer frequency, TF over GST control)"
same,binding signal,GABPA,"1.12 fold enrichment (6-mer frequency, TF over GST control)"
same,binding signal,ERG,"1.08 fold enrichment (6-mer frequency, TF over GST control)"
same,binding signal,ELF1,"1.15 fold enrichment (6-mer frequency, TF over GST control)"
same,binding signal,EHF,"1.05 fold enrichment (6-mer frequency, TF over GST control)"
same,binding signal,SPI1,"1.07 fold enrichment (6-mer frequency, TF over GST control)"
same,binding signal,SPIB,"1.06 fold enrichment (6-mer frequency, TF over GST control)"
same,binding signal,ELK3,"1.07 fold enrichment (6-mer frequency, TF over GST control)"
same,binding signal,FEV,"1.07 fold enrichment (6-mer frequency, TF over GST control)"
same,binding signal,ETV5,"1.14 fold enrichment (6-mer frequency, TF over GST control)"
same,binding signal,HSF1,"1.21 fold enrichment (6-mer frequency, TF over GST control)"
same,binding signal,SPIC,"1.16 fold enrichment (6-mer frequency, TF over GST control)"
same,binding signal,ELF4,"1.07 fold enrichment (6-mer frequency, TF over GST control)"
same,binding signal,ELK4,"1.12 fold enrichment (6-mer frequency, TF over GST control)"
same,binding signal,ETV2,"1.21 fold enrichment (6-mer frequency, TF over GST control)"
same,binding signal,ELF3,"1.13 fold enrichment (6-mer frequency, TF over GST control)"
same,binding signal,CRX,"1.38 fold enrichment (6-mer frequency, TF over GST control)"
same,binding signal,ETV1,"1.1 fold enrichment (6-mer frequency, TF over GST control)"
